What is called viability is a read-out of living cells in per cent, often relative to untreated cells.

A number with no mark means an inactive call. Active and inactive are the calls of the source.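 The calls were made as follows, unless noted: active = viability loss from added drug above about 55%, and viability with drug at most 40%, in both replicates (limit read from the data, passing the limit was not always enough); inconclusive = both conditions met in only one replicate; inactive = neither replicate meets both conditions.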

A short description of one assay: H69AR cell proliferation blockers – human, duplicate replicates, primary screen (AID 580;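 active = viability at or under a set limit in both replicates, limit being median viability minus 3 SD, cut at about 48% in these data, passing the limit was not always enough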;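 also: 100% = mean luminescence of untreated wells and 0% = no signal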). The conditions noted are these: H69AR lung tumor cells viability, ATP luminescence, 72 h; at 10 µM; stronger effect = lower value.
Consider `CCOC(=O)C1CCN(c2c(NC3CCCCCCC3)c(=O)c2=O)CC1`, for which the viability is 79.7%.
Consider `Cc1nc(NC2=NCN(CCN3CCOCC3)CN2)nc2c(C)cccc12`, for which the viability was 95.2%.
Regarding `CCN(CC)C(=O)c1sc2nc(-c3cccs3)cc(-c3cccs3)c2c1N`, the viability is 71.8%.
On the same count and under the same terms, to `O=C(O)C1CCCN1c1ncnc2c1oc1ccccc12` (stereo not given) belongs 92.3%.
As to `CCOc1cccc(Oc2ccc(C(F)(F)F)cn2)c1`, the viability was 99.9%.
Same read-out and setting: to `CCOC(=O)N1CCN(Cc2ccccc2F)CC1` belongs 85%.
Still for that read-out and setting: the result for `CCCS(=O)(=O)C(=C1Nc2ccccc2N1)S(=O)(=O)CCC` reads 103%; that for `O=C(NCCSCc1ccco1)Nc1cccc(Cl)c1`, 86.3%.
On the same count and under the same terms, the result for `O=C1C2C3C=CC(C3=C3CCCCC3)C2C(=O)N1c1ccccc1` (stereo not given) reads 95.8%; that for `OC1(c2cccc(C(F)(F)F)c2)CCNCC1`, 90.8%; that for `CCOc1ccc2[nH]cc(C(=O)N3CCN(CC)CC3)c(=O)c2c1`, 89.6%.
With `O=C(NC1CCCCCC1)C1CCCN(S(=O)(=O)c2cccs2)C1` (stereo not given), the viability was 105%.
For `O=C(CSc1nnnn1C1CCCC1)N1CCN(C(=O)c2ccco2)CC1`, the viability is 105%.
On the same count and under the same terms, to `O=S(=O)(c1ccc(S(=O)(=O)N(Cc2ccco2)Cc2ccccc2Cl)cc1)N1CCCC1` belongs 76.6%.
Still for that read-out and setting: the result for `CN(C)S(=O)(=O)c1ccc(S(=O)(=O)N(Cc2ccco2)Cc2ccccc2Cl)cc1` reads 95.8%; that for `O=C(Nc1cccc2ncccc12)c1ccc2c(c1)OCCO2`, 104%; that for `Cc1cc(C)n(C(=O)CCCCCC(=O)n2nc(C)cc2C)n1`, 105%.
The same measure, in the same setting: the result for `O=c1c[n+]([O-])c2ccccc2n1OCc1ccccn1` reads 105%; that for `O=C(CN(c1ccccc1)S(=O)(=O)c1ccccc1)N1CCN(Cc2ccc3c(c2)OCO3)CC1`, 96.9%; that for `N#CC(C(=O)Nc1ccc(Cl)c(Cl)c1)=C1Nc2ccccc2N1`, 13.5% (active).
Take `CCCc1cc(=O)n2[nH]cnc2n1`: the viability is 100%.
Still for that read-out and setting: to `COc1ccc(-c2noc(-c3ccccc3C(=O)Nc3cccnc3)n2)cc1` belongs 86.5%.
The same measure, in the same setting: to `COc1ccccc1-n1c(SCC(=O)Nc2ccc3c(c2)OCO3)nc2c(c1=O)SCC2` belongs 87.4%; to `N#CC1=C(N)N(c2ccccc2)C(c2ccco2)C1(C#N)C#N` (stereo not given), 85.5%.
The same measure, in the same setting: the result for `O=C(N1CCN(c2ccccc2F)CC1)C12CC3CC(CC(C3)C1)C2` reads 89.9%; that for `COc1ccc(C2C(C(C)=O)=C(O)C(=O)N2C)c(OC)c1` (stereo not given), 114%; that for `O=C(CN1C(=O)CCSc2ccccc21)Nc1ccc2c(c1)OCO2`, 103%.
Regarding `COc1cccc(C(=O)Nc2ccc(NC(C)=O)cn2)c1`, the viability was 106%.
`COC(=O)c1cc(Oc2ccc(C(=O)OC)cc2N)cc(C(=O)OC)c1`: the viability was 96.5%.
Consider `CCOC(=O)c1sc2nc(SCC#N)n(CCCN3CCCC3=O)c(=O)c2c1C`, for which the viability is 75.8%.
Same read-out and setting: to `Nc1c(C(=O)NCc2ccco2)nnn1Cc1ccccc1` belongs 96%; to `Cc1ccc(N2C(N)=NC(N)=NC23CCCC3)c(C)c1`, 106%.
`CCCCc1ccc(NC(=O)COCC)cc1`: the viability is 93.1%.
For `Cc1ccc2nc(SC(C)C(=O)N3CCCC3)[nH]c2c1` (stereo not given), the viability was 97.6%.
`CN(C)c1cccc(C(=O)OCC(=O)NCc2ccco2)c1`: the viability was 86.2%.
On to `CCN(CC)CCOC(=O)c1cccc(OC)c1`, for which the viability is 90.2%.
As to `COc1ccc(NC(=O)CCNC(=O)Cn2ccc3ccccc3c2=O)c(OC)c1`, the viability was 103%.
As to `COc1ccc(CCNc2oc(-c3ccccc3OC)nc2C#N)cc1`, the viability is 95.2%.
Same read-out and setting: the result for `Fc1ccc(-c2cnc[nH]2)cc1` reads 96.7%.
On to `Cc1cc(NC(=O)CSc2nnc(C3CC3)n2C)no1`, for which the viability is 100%.

Another assay can be described thus: MRP1 drug-resistance reversers in H69AR cells – cell-based, doxorubicin co-treatment, pilot screen (AID 601). As to conditions: H69AR cells + 2 uM doxorubicin, CellTiter-Glo, 72 h; at 10 µM; stronger effect = higher value. In general terms: Cellular ATP, detected with luciferase, serves as a proxy for viable cell number.
On to `CCOC(=O)C1CCN(c2c(NC3CCCCCCC3)c(=O)c2=O)CC1`, for which the differential viability (reversal) was 8.71%.
Turning to `Cc1nc(NC2=NCN(CCN3CCOCC3)CN2)nc2c(C)cccc12`, the differential viability (reversal) is -12.6%.
On to `CCN(CC)C(=O)c1sc2nc(-c3cccs3)cc(-c3cccs3)c2c1N`, for which the differential viability (reversal) was -12.7%.
Same read-out and setting: the result for `O=C(O)C1CCCN1c1ncnc2c1oc1ccccc12` (stereo not given) reads -7.12%.
The same measure, in the same setting: the result for `CCOc1cccc(Oc2ccc(C(F)(F)F)cn2)c1` reads 6.58%; that for `CCOC(=O)N1CCN(Cc2ccccc2F)CC1`, -2.15%.
Still for that read-out and setting: to `CCCS(=O)(=O)C(=C1Nc2ccccc2N1)S(=O)(=O)CCC` belongs 12.9%; to `O=C(NCCSCc1ccco1)Nc1cccc(Cl)c1`, 2.05%.
As for `O=C1C2C3C=CC(C3=C3CCCCC3)C2C(=O)N1c1ccccc1` (stereo not given), the differential viability (reversal) was 1.16%.
Still for that read-out and setting: the result for `OC1(c2cccc(C(F)(F)F)c2)CCNCC1` reads 4.62%; that for `CCOc1ccc2[nH]cc(C(=O)N3CCN(CC)CC3)c(=O)c2c1`, -14.2%; that for `O=C(NC1CCCCCC1)C1CCCN(S(=O)(=O)c2cccs2)C1` (stereo not given), 17.6%.
As to `O=C(CSc1nnnn1C1CCCC1)N1CCN(C(=O)c2ccco2)CC1`, the differential viability (reversal) is 1.94%.
Still for that read-out and setting: the result for `O=S(=O)(c1ccc(S(=O)(=O)N(Cc2ccco2)Cc2ccccc2Cl)cc1)N1CCCC1` reads 12.4%; that for `CN(C)S(=O)(=O)c1ccc(S(=O)(=O)N(Cc2ccco2)Cc2ccccc2Cl)cc1`, 7.62%.
Same read-out and setting: the result for `O=C(Nc1cccc2ncccc12)c1ccc2c(c1)OCCO2` reads 11.7%.
On the same count and under the same terms, to `Cc1cc(C)n(C(=O)CCCCCC(=O)n2nc(C)cc2C)n1` belongs 10.8%.
For the compound `O=c1c[n+]([O-])c2ccccc2n1OCc1ccccn1`, the differential viability (reversal) is 12.1%.
The same measure, in the same setting: the result for `O=C(CN(c1ccccc1)S(=O)(=O)c1ccccc1)N1CCN(Cc2ccc3c(c2)OCO3)CC1` reads 5.03%; that for `N#CC(C(=O)Nc1ccc(Cl)c(Cl)c1)=C1Nc2ccccc2N1`, -10.8%.
On the same count and under the same terms, to `CCCc1cc(=O)n2[nH]cnc2n1` belongs 3.53%.
On the same count and under the same terms, to `COc1ccc(-c2noc(-c3ccccc3C(=O)Nc3cccnc3)n2)cc1` belongs 13.2%.
Take `COc1ccccc1-n1c(SCC(=O)Nc2ccc3c(c2)OCO3)nc2c(c1=O)SCC2`: the differential viability (reversal) is 0.71%.
The same measure, in the same setting: the result for `N#CC1=C(N)N(c2ccccc2)C(c2ccco2)C1(C#N)C#N` (stereo not given) reads -0.88%; that for `O=C(N1CCN(c2ccccc2F)CC1)C12CC3CC(CC(C3)C1)C2`, -8.84%; that for `COc1ccc(C2C(C(C)=O)=C(O)C(=O)N2C)c(OC)c1` (stereo not given), 22.1%.
The same measure, in the same setting: to `O=C(CN1C(=O)CCSc2ccccc21)Nc1ccc2c(c1)OCO2` belongs 0.09%.
Regarding `COc1cccc(C(=O)Nc2ccc(NC(C)=O)cn2)c1`, the differential viability (reversal) was 12.5%.
Same read-out and setting: to `COC(=O)c1cc(Oc2ccc(C(=O)OC)cc2N)cc(C(=O)OC)c1` belongs -2.62%; to `CCOC(=O)c1sc2nc(SCC#N)n(CCCN3CCCC3=O)c(=O)c2c1C`, -8.2%.
On the same count and under the same terms, to `Nc1c(C(=O)NCc2ccco2)nnn1Cc1ccccc1` belongs 0.935%; to `Cc1ccc(N2C(N)=NC(N)=NC23CCCC3)c(C)c1`, 20.6%; to `CCCCc1ccc(NC(=O)COCC)cc1`, 7.21%.
On the same count and under the same terms, to `Cc1ccc2nc(SC(C)C(=O)N3CCCC3)[nH]c2c1` (stereo not given) belongs 6.04%; to `CN(C)c1cccc(C(=O)OCC(=O)NCc2ccco2)c1`, 7.69%.
Take `CCN(CC)CCOC(=O)c1cccc(OC)c1`: the differential viability (reversal) is -4.21%.
On the same count and under the same terms, the result for `COc1ccc(NC(=O)CCNC(=O)Cn2ccc3ccccc3c2=O)c(OC)c1` reads 14.4%; that for `COc1ccc(CCNc2oc(-c3ccccc3OC)nc2C#N)cc1`, 0.34%; that for `Fc1ccc(-c2cnc[nH]2)cc1`, 6.2%.
In the case of `Cc1cc(NC(=O)CSc2nnc(C3CC3)n2C)no1`, the differential viability (reversal) was 0.235%.

The values are drawn from PubChem BioAssay.
